Screening results from PubChem BioAssay.
Pf growth 48h: Primary qHTS for delayed death inhibitors of the malarial parasite plastid, 48 hour incubation; P. falciparum luciferase growth in erythrocytes, 48 h; Potency, µM (titrated, usually from 28.7 µM), hits mostly inhibitors; actives 5.9% (n = 310,000); AID 504832, 2011
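Cell-based growth assay: transgenic P. falciparum expressing firefly luciferase, cultured in red cells within RPMI 1640 containing 0.5% w/v Albumax, 24 mM bicarbonate and gentamycin. A drop in luciferase activity indicates inhibition.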
Shiga inhibitor: A qHTS for Small Molecule Inhibitors of Shiga Toxin; Vero cells, Shiga toxin protein synthesis inhibition reporter; inhibition, % at 38.7 µM; actives 9.2% (n = 290,000); AID 2315, 2010; in the data active = inhibition mostly above about 28%, no sharp cut-off; inactive = mostly below about 43%
SARS PLpro yeast: qHTS of Yeast-based Assay for SARS-CoV PLP. Potency, µM (top dose mostly 32.9 µM), most hits filed as activators. actives 0.19% (n = 330,000). AID 485353, 2010. S. cerevisiae expressing SARS-CoV PLpro, growth rescue; calls by dose curve; note: nearly all actives have a fitted effect of over 55% in size
Cycloheximide cs: Cycloheximide Counterscreen for Small Molecule Inhibitors of Shiga Toxin | cell reporter, cycloheximide protein synthesis inhibition counterscreen | max response, % | actives 12% (n = 300,000) | AID 2314, 2010; in the data active = max response mostly above about 13%, no sharp cut-off; inactive = mostly below about 14%; note: read at 38.3 µM for the half of the compounds with a filed dose
NS1 function inh: qHTS Assay for Inhibitors of Influenza NS1 Protein Function; Potency, µM (doses to about 46.1 µM); actives 0.4% (n = 270,000); AID 2326, 2010; calls by dose curve; note: actives are rising curves; nearly all actives have a fitted effect of over 50% in size
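In this qHTS, NS1 from influenza A is expressed in budding yeast, where it slows growth. Cells are switched from glucose to 2% galactose medium (pH 6.0, -URA), treated with compound, and growth recovery is read at OD600.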
Pf growth 96h: Primary qHTS for delayed death inhibitors of the malarial parasite plastid, 96 hour incubation; P. falciparum luciferase reporter growth, 96 h; actives 6.9% (n = 320,000); Potency, µM (titrated, usually from 28.7 µM), most hits filed as inhibitors; AID 504834, 2011
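P. falciparum expressing integrated firefly luciferase, in erythrocytes at 2% hematocrit, 0.05% parasitemia, incubated with compounds 96 h at 37 C, 5% CO2. Growth inhibition read as loss of luminescence; two-generation exposure targets delayed-death apicoplast inhibitors.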
Large screens that a line does not name were inactive. A selection: hits, their analogues and other compounds. The true share with any hit is near 21%. Unless noted, calls come from the whole dose curve; as a rule, active = well fitted inhibition curve with a large enough effect; inconclusive = small, poorly fitted or top-dose-only effect, or another doubt; inactive = no such curve, though single readings can be large or run the other way.

Cc1ccc2cc(CCNC(=O)C(=O)c3c(C)[nH]c4ccccc34)c(=O)[nH]c2c1	Pf growth 48h inconclusive
Cc1cccc(/C=N\NC(=O)c2sccc2-n2cccc2)c1	Shiga inhibitor 114, Cycloheximide cs 65
CCOC(=O)c1sc(NC(=O)C(C)Sc2nc(N)cc(=O)[nH]2)nc1C (centres undefined)	Pf growth 48h inconclusive (no result: NS1 function inh)
COc1ccc(-c2nnn(CC(=O)N(Cc3ccco3)C(C(=O)NCC3CCCO3)c3ccco3)n2)cc1 (centres undefined)	none
CCCNC(=O)c1c(NC(=O)C2COc3ccccc3O2)sc2c1CCCC2 (centres undefined)	Pf growth 96h 10µM
NC(=O)c1cc(-c2csc(NCCc3ccccc3)n2)ccc1O	Pf growth 96h inconclusive
Cc1c2cnn(CC(=O)NC3CCCC3)c(=O)c2c(C)n1Cc1ccccc1	Shiga inhibitor 76.9, Cycloheximide cs 28.9
COc1ccc(C2CC(c3ccccc3)=NN2S(=O)(=O)c2ccc(C)cc2)c(OC)c1 (centres undefined)	Pf growth 48h inconclusive, NS1 function inh inconclusive, Pf growth 96h 12µM
CC(C)(C)C(=O)Nc1ccc(-c2csnn2)cc1	Shiga inhibitor 44, Cycloheximide cs 50
O=C(Nc1ccccc1N1CCCC1)c1ccc([N+](=O)[O-])cc1Cl	Pf growth 48h inconclusive (no result: NS1 function inh)
Nc1ccc2nc(-c3cccc(-c4nc5ccc(N)cc5[nH]4)n3)[nH]c2c1	Pf growth 48h 2.1µM, Pf growth 96h 0.52µM
CC(C)(C)NC(=S)N/N=C/c1cccnc1	none
CC(C)n1c(N2CCN(S(=O)(=O)c3cccc([N+](=O)[O-])c3)CC2)nc2ccccc21	none
COc1ccccc1NC(=O)Nc1ccc(Br)cn1	none
Cc1ccc(/C=N/Nc2ncnc3nc[nH]c23)cc1	Shiga inhibitor 147, Cycloheximide cs 38
Cc1nc2sc(C(=O)c3ccccc3)c(N)c2c(C)c1C	Cycloheximide cs 24 (no result: NS1 function inh)
O=C(c1ccccc1)N1CCN(C(=S)NCc2ccco2)CC1	none (no result: NS1 function inh)
NC(=O)c1ccsc1NC(=O)COC(=O)Cc1ccccc1Cl	Pf growth 48h inconclusive (no result: Shiga inhibitor, Cycloheximide cs, NS1 function inh)
C#CCOCCOCCOCCNc1nc(N2CCN(C(=O)Cn3cc(CCCN=C(N)N)nn3)CC2)nc(N2CCN(C(=O)Cn3cc(CCCN=C(N)N)nn3)CC2)n1	Pf growth 48h inconclusive, Pf growth 96h 0.033µM
NC(CSSCC(N)C(=O)O)C(=O)O (centres undefined)	none (no result: SARS PLpro yeast, NS1 function inh)
CC(C)(C)C(=O)CNCC(=O)C(C)(C)C	none
COc1cccc(C(=O)Nc2ccc(NC(C)=O)cc2)c1	Cycloheximide cs 28.4 (no result: Pf growth 48h)
C=C(C)C1CC=C(C)/C(=N/NC(=O)c2ccoc2C)C1 (centres undefined)	Shiga inhibitor active, Cycloheximide cs 66
Cc1cc(C)n(-c2ccc(F)cc2CN2CCN(C3CCCC3)C(CCO)C2)n1 (centres undefined)	Pf growth 96h 1.7µM
NNC(=O)CN1CCCc2ccccc21	Shiga inhibitor 92, Cycloheximide cs 69 (no result: NS1 function inh)
CC(=O)Oc1c(C(=O)c2nnc(C)o2)c(=O)n(C)c2ccccc12	none
CCC(CC)c1nnc(NC(=O)C2COc3ccccc3O2)s1 (centres undefined)	Shiga inhibitor 67, Cycloheximide cs 36
O=C(NCCc1ccccc1)c1ccccc1NS(=O)(=O)N1CCCC1	Shiga inhibitor 43, Cycloheximide cs 33 (no result: Pf growth 96h)
O=Cc1ccc(OC(=O)CCCCC(=O)Oc2ccc(C=O)cc2)cc1	Pf growth 48h inconclusive, Pf growth 96h 0.0033µM
CC(C)NC(=O)CCc1nnc(Cc2cccc(C(F)(F)F)c2)o1	Shiga inhibitor 92, Cycloheximide cs 28
O=C(Nc1nnc(CCS(=O)(=O)c2ccc3ccccc3c2)s1)c1ccc([N+](=O)[O-])cc1	Pf growth 96h inconclusive
CCn1cc(C(=O)NC(C)C)c(=O)c2cc(F)c(N3CCN(C(=O)c4ccco4)CC3)cc21	Pf growth 48h 5.22µM, Pf growth 96h 5.86µM
Cc1nc2ccccc2cc1C(=O)NCc1ccco1	none
C#CCOCCOCCOCCNc1nc(N2CCN(C(=O)Cn3cc(CCCN=C(N)N)nn3)CC2)nc(N2CCN(C(=O)[C@H]([C@@H](C)CC)n3cc(CCC(=O)O)nn3)CC2)n1	none
Cc1cc(-c2nnc(CCC(=O)NCc3ccc(F)c(F)c3)o2)no1	Pf growth 96h inconclusive
CN(C)c1ccc(NC(=O)C[n+]2ccccc2)cc1	none
O=C(COc1ncnc2ccccc12)c1ccc(Cl)cc1	Shiga inhibitor 79, Cycloheximide cs 26
